These results are taken from PubChem BioAssay (Tox21).

Where “and” joins values, the source holds several entries; their conditions need not be identical. Identical values can stand only once. Records with an inconclusive call do not appear. Some compounds were tested as several samples or in several runs, with calls that do not always agree. Calls of active or inactive are those of the source. Unless noted, calls come from the whole dose curve; as a rule, active = well fitted curve in the direction sought with a large enough effect in the repeat runs; inconclusive = weak or mixed curves; inactive = no such curve, though single readings can be large; an effect the other way counts as inactive or inconclusive.

Assay [1] concerns the target Retinoic acid receptor RXR-alpha (Homo sapiens) (UniProt P19793). Kind of assay: qHTS assay to identify small molecule agonists of the RXR signaling pathway (AID 1159527; calls by dose curve; note: nearly all actives have a fitted effect of over 35% in size; note: potency is the fitted concentration of half-maximal effect). The essentials:
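Agonist-mode beta-lactamase reporter assay: HEK 293T RXR-alpha-UAS-bla cells treated 16 hr at 37 C with compounds, 9-cis retinoic acid as positive control. LiveBLAzer FRET substrate, 405 nm excitation, 460/530 nm emission.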

Assay [2] is described as follows: qHTS assay to identify small molecule agonists of the RXR signaling pathway - cell viability counter screen (AID 1159529). Note: nearly all actives have a fitted effect of over 50% in size. The essentials: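 CellTiter-Glo luminescence gave viability in the wells also read for beta-lactamase. Cells (RXR-alpha-UAS-bla HEK 293T, 2% charcoal-stripped FBS medium) had 5 hr plating, then 16 hr compound exposure at 37 C; tetraoctyl ammonium bromide served as positive control.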
(In general: qHTS replaces the single test concentration by a dilution series.)

A short description of assay [3]: qHTS assay to identify small molecule antagonists of the retinoid acid receptor (RAR) signaling pathway - cell viability counter screen (AID 1159551). Note: nearly all actives have a fitted effect of over 35% in size. The method, boiled down:
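Measured by luminescent ATP detection, viability reflects C3RL4 cells treated 6 h at 37 C with test chemicals in the presence of 1 uM (final) retinol.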

A short description of assay [4]: qHTS assay to identify small molecule antagonists of the retinoic acid receptor (RAR) signaling pathway (AID 1159552; note: nearly all actives have a fitted effect of over 50% in size; note: potency is the fitted concentration of half-maximal effect). The method, boiled down: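 Luminescent RARE reporter read-out in C3RL4 cells: 6 hr co-treatment at 37 C of test compounds with retinol at 1 uM final. Cells plated overnight beforehand; luciferase reagent incubated 30 min at room temperature before reading.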

Assay [5] in a line: qHTS assay to identify small molecule agonists of the retinoic acid receptor (RAR) signaling pathway (AID 1159553). Note: potency is the fitted concentration of half-maximal effect. The note with it: C3RL4 RARE luciferase reporter, agonist, 6 h. The method, boiled down: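 6 hr compound exposure (DMSO vehicle) of overnight-plated C3RL4 RARE-luc cells at 37 C; luminescence quantified after 30 min RT with luciferase reagent.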
Assay [6] in a line: qHTS assay to identify small molecule antagonists of the estrogen related receptor (ERR) signaling pathway from Tox21 library - cell viability counter screen (AID 1224834). Note: nearly all actives have a fitted effect of over 30% in size. The essentials: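 Seeded ERR cells were rested 6 h at 37 C/5% CO2 before compounds, positive and negative controls or DMSO were added. Incubation continued for 17.5 h, and viability was then quantified by CellTiter-Fluor fluorescence.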

For assay [7], the target named is Luciferin 4-monooxygenase (Photinus pyralis) (UniProt P08659). Kind of assay: qHTS assay to identify small molecule inhibitors of firefly luciferase (AID 1224835). Note: nearly all actives have a fitted effect of over 25% in size. Note: potency is the fitted concentration of half-maximal effect. The method, boiled down:
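Quantitative HTS format; KM concentrations of both substrates. Purified P. pyralis FLuc activity quantified from luminescence images.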

Assay [8] can be described thus: qHTS assay to identify small molecule agonists of the constitutive androstane receptor (CAR) signaling pathway - cell viability counter screen (AID 1224836). Note: nearly all actives have a fitted effect of over 45% in size. The essentials:
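Cell viability multiplexed with the CAR agonist screen: CellTiter-Fluor fluorescence after 23 hr at 37 C. HepG2-CYP2B6-hCAR cells got compounds at 15 concentrations with PK11195 at 0.75 uM final.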

The nature of assay [9]: qHTS assay to identify small molecule antagonists of the estrogen related receptor (ERR) signaling pathway - cell viability counter screen (AID 1224818).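 Note: viability measured after 17.5 h of compound exposure.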 The method, boiled down:
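Compounds dissolved in DMSO were applied to ERR cells seeded at 2,000 per well 6 h earlier. Cell viability followed 17.5 h later via 30-min CellTiter-Fluor fluorescence.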

A short description of assay [10]: qHTS assay to identify small molecule antagonists of the estrogen related receptor signaling pathway with the pleiotropic PPARgamma coactivator (PGC) cell viability counter screen (AID 1224822;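 note: viability read after 17.5 h compound exposure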). The text has this:
National Center for Advancing Translational Sciences [NCATS]
NIH Chemical Genomics Center [NCGC]
U.S. Environmental Protection Agency [EPA]
National Institutes of Environmental Health Sciences [NIEHS]
National Toxicology Program [NTP]
U.S. Food and Drug Administration [FDA]
Estrogen related receptors (ERRs), the first orphan nuclear receptors discovered, play an important role in the control of cellular energy metabolism. ERRs are required for high-energy production in response to the environmental challenges. The pleiotropic PPARgamma coactivator (PGC) is a major partner of ERR and a key regulator in energy homeostasis. Together they have been implicated in the etiology of metabolic disorders such as Type 2 diabetes and metabolic syndrome. ERR-alpha was also identified as an adverse marker for breast cancer progression; ERR-alpha-positive tumors have a poor prognosis. To screen and to identify environmental compounds that perturb the ERR and PGC/ERR signaling pathways could provide valuable information for potential therapeutic or preventive measures in the treatment of metabolic disease. To differentiate true PGC/ERR antagonists or agonist from cytotoxic substances, the assay is multiplexed with cell viability assay.
Tox21 Assay Protocol Summary:
The PGC/ERR cells were dispensed at 2,000 cells/5 ul/well in 1536-well white plates using a Multidrop dispenser. After the assay plates were incubated at a 37 C/5% CO2 incubator for 6 hours, 23 nL of compounds dissolved in DMSO, positive and negative controls or DMSO only was transferred to the assay plate by a pin tool. The plates were incubated at 37 C for 17.5 hours. 1 ul/well of CellTiter-Fluor reagent was added into the assay plates using a Flying Reagent Dispenser. After 30 min incubation at 37 C/5% CO2, the fluorescence intensity in the plates was measured using a ViewLux plate reader.

[11] abbreviates: activation: at 73.3 µM (top of the series) unless noted.
% is set by controls: 0 for no effect and ±100 for the full control effect.

Retinoic acid receptor RXR-alpha (Homo sapiens), sequence (P19793 whole entry, looked up): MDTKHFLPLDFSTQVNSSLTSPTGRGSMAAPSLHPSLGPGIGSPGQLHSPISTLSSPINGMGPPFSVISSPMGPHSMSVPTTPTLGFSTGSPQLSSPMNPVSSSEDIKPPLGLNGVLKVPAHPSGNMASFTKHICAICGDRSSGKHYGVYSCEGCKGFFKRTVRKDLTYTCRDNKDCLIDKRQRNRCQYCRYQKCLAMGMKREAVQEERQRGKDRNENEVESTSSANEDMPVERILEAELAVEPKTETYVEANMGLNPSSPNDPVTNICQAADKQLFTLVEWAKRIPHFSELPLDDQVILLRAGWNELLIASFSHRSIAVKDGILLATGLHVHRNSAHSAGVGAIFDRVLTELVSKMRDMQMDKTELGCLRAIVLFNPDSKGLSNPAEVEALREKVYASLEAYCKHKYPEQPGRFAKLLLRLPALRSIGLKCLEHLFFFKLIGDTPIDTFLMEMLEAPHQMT
Luciferin 4-monooxygenase (Photinus pyralis), sequence (P08659 whole entry, looked up): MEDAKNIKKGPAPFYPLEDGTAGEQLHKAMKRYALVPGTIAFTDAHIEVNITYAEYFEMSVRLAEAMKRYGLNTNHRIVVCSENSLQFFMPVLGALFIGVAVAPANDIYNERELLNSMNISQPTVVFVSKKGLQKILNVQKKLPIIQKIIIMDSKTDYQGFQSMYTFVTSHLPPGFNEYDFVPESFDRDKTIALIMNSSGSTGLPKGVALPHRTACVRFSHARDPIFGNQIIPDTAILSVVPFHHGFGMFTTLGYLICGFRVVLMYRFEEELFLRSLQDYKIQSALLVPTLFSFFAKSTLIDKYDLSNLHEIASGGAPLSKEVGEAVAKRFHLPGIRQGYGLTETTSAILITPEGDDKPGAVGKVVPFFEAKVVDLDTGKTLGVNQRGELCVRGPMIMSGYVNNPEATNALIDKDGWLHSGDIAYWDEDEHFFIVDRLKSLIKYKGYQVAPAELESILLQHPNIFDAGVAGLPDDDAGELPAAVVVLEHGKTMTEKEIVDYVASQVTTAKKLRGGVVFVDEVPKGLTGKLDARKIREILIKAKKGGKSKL

Take `CCOP(=S)(OCC)SCCSCC`: the Potency result in assay [1], in assay [2], in assay [4], in assay [5] (setting [11]), in assay [6] and in [7] was “inactive” in each case. In assay [3], the compound was classed as inactive.

Consider `CC(C)C#N`, for which the Potency in assay [1] was 9.26 µM (active) and inactive; in assay [4] it was 16.3 µM (active) and inactive. Besides, the Potency result in assay [2], in [5] (setting [11]), in [6] and in assay [7] was “inactive” throughout. Besides, the compound was called inactive in assay [3].

As to `BrCCBr`, the Potency result in assay [1], in [2], in assay [4], in assay [5] (setting [11]), in assay [6] and in [7] was “inactive” each time. Also, in assay [8], the Potency entry is “inactive”. Moreover, the compound was called inactive in assay [3].

`CC(C)OC(=O)Nc1cccc(Cl)c1`: the Potency entry in assay [1], in assay [2], in [4] and in assay [6] was “inactive” in each case. Further, in assay [3], the result was inactive. The Potency is 6.11 µM (active) in assay [5] (setting [11]); 31.3 µM (active) and 35.6 µM (active) in assay [7].

Consider `O=Cc1cccc(Oc2ccccc2)c1`, for which the Potency entry in assay [1], in [2], in [4], in [5] (setting [11]), in assay [6] and in [7] was “inactive” in each case. The result in assay [3] was inactive.

Turning to `C=CC(N)=O`, the Potency entry in assay [1], in assay [2], in [4], in assay [5] (setting [11]), in assay [6] and in [7] was “inactive” each time. The outcome in assay [3] was inactive.

For the compound `COCCl`, the Potency result in assay [1], in assay [2], in assay [4], in assay [5] (setting [11]), in [6] and in assay [7] was “inactive” each time. Further, in assay [8], the Potency entry is “inactive”. Moreover, the call in assay [3] was inactive.

For `OCCN(CCO)CCO`, the Potency entry in assay [1], in assay [2], in assay [4], in [5] (setting [11]), in assay [6] and in assay [7] was “inactive” throughout. Moreover, the Potency entry in assay [8] was “inactive”. The compound was called inactive in assay [3].

Turning to `CCCCOC(=O)c1ccccc1C(=O)OCCCC`, the Potency entry in [1], in [2], in assay [4], in assay [5] (setting [11]), in assay [6] and in [7] was “inactive” in each case. The result in assay [3] was inactive.

For `NCC(O)c1ccc(O)cc1` (stereo not drawn), the Potency result in assay [1], in assay [2], in assay [4], in assay [5] (setting [11]), in [6] and in [7] was “inactive” in each case. The Potency result in assay [8] is “inactive”. Moreover, the outcome in assay [3], in [9] and in assay [10] was inactive.

Turning to `Nc1ccc(Cc2ccc(N)cc2)cc1`, the Potency result in assay [1], in assay [2], in assay [4], in assay [5] (setting [11]), in assay [6] and in [7] was “inactive” each time. In addition, the compound was called inactive in assay [3].

`O=NN1CCCCCCC1`: the Potency entry in assay [1], in [2], in assay [4], in [5] (setting [11]), in [6] and in [7] was “inactive” throughout. In [3], the outcome was inactive.

Consider `CC(C)OC(=O)Nc1ccccc1`, for which the Potency result in [1], in assay [2], in assay [4], in [6] and in [8] was “inactive” throughout. Moreover, the call in assay [3] was inactive. The Potency in [5] (setting [11]) was 30.7 µM (active); in assay [7] it was 40 µM (active) and 35.6 µM (active).

For the compound `C1CC2OC2CC1C1CO1` (stereo not drawn), the Potency result in assay [1], in assay [2], in [4], in assay [5] (setting [11]), in assay [6] and in assay [7] was “inactive” each time. Further, the Potency entry in assay [8] is “inactive”. In [3], the result was inactive.

As for `CN(C)N=O`, the Potency entry in [1], in assay [2], in assay [4], in assay [5] (setting [11]), in [6] and in assay [7] was “inactive” throughout. Further, the result in assay [3] was inactive.

Regarding `O=c1[nH]c(=O)[nH]c(=O)[nH]1`, the Potency entry in assay [1], in assay [2], in [4], in assay [5] (setting [11]), in assay [6] and in assay [7] was “inactive” throughout. Also, in assay [3], the compound was classed as inactive.

`Cc1ccccc1O`: the Potency entry in assay [1], in assay [2], in assay [4], in assay [5] (setting [11]), in [6] and in assay [7] was “inactive” throughout. Further, the compound was called inactive in [3].

Consider `c1ccc2c(c1)Oc1ccccc1O2`, for which the Potency entry in [1], in assay [2], in assay [4], in assay [5] (setting [11]) and in assay [6] was “inactive” each time. In addition, the compound was called inactive in assay [3].

For `CC(C)(C)C(O)(CCc1ccc(Cl)cc1)Cn1cncn1` (stereo not drawn), the Potency result in [1], in assay [2], in assay [4] and in assay [7] was “inactive” each time. In [3], the call was inactive. In addition, the activation in assay [5] (setting [11]) was -3.95% [at 94.8 µM] (active); in [5] (at 73.3 µM (top of the series)), -2.94% (inactive).

Take `COP(N)(=O)SC` (stereo not drawn): the Potency result in assay [1], in assay [2], in assay [4], in assay [5] (setting [11]), in [6] and in [7] was “inactive” each time. Besides, the compound was classed as inactive in assay [3].

In the case of `O=C(NC(=O)c1c(F)cccc1F)Nc1cc(Cl)c(OC(F)(F)C(F)C(F)(F)F)cc1Cl` (stereo not drawn), the Potency entry in [1], in assay [2], in assay [4], in [5] (setting [11]), in assay [6] and in assay [7] was “inactive” throughout. Moreover, in assay [3], the compound was called inactive.

Regarding `CC(C)N1C(=O)c2ccccc2NS1(=O)=O`, the Potency entry in assay [1], in assay [2], in assay [4], in assay [5] (setting [11]), in assay [6] and in [7] was “inactive” each time. Besides, the result in assay [3] was inactive.

Regarding `c1ccc(-c2ccccc2)cc1`, the Potency result in assay [1], in assay [2], in assay [4], in assay [5] (setting [11]), in assay [6] and in [7] was “inactive” each time. The call in assay [3] was inactive.

For `Nc1ccccc1C(=O)O`, the Potency entry in assay [1], in assay [2], in [4], in assay [5] (setting [11]), in [6] and in [7] was “inactive” each time. The compound was classed as inactive in assay [3].

Consider `C#CCN(C)[C@H](C)Cc1ccccc1`, for which the Potency entry in [1], in assay [2], in [4], in assay [5] (setting [11]), in [6] and in assay [7] was “inactive” each time. Moreover, the Potency entry in assay [8] is “inactive”. Also, in [3], the call was inactive.
